“And” between values parts separate entries of the source, which are not always exact repeats. Identical values can stand only once. Inconclusive results are not listed. The source made the active and inactive calls. Unless noted, calls follow the shape of the dose curve; as a rule, active = well fitted curve in the direction sought with a large enough effect in the repeat runs; inconclusive = weak or mixed curves; inactive = no such curve, though single readings can be large; an effect the other way counts as inactive or inconclusive.
What was measured:
[1] = qHTS assay to identify small molecule antagonists of the estrogen receptor alpha (ER-alpha) signaling pathway using the BG1 cell line in the presence of 0.1 nM 17-beta-estradiol - cell viability counter screen (AID 1259241); also: nearly all actives have a fitted effect of over 40% in size; also: potency is read from the fitted curve at half-maximal effect
How it was run: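 VM7Luc4E2 cells (endogenous full-length ER-alpha, 4xERE-luciferase), cultured 5 days in charcoal-stripped serum, exposed to compounds with 0.1 nM 17beta-estradiol (final) for 22 hr at 37C. Viability read in same wells as live-cell protease fluorescence after 30 min.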

[2] = qHTS assay to identify small molecule antagonists of the androgen receptor (AR) signaling pathway using the MDA cell line in the presence of 0.5 nM R1881 - cell viability counter screen (AID 1259242); also: nearly all actives have a fitted effect of over 45% in size; also: potency is read from the fitted curve at half-maximal effect
How it was run: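 R1881 at 0.5 nM final stimulated MDA-kb2 cells during 16 hr compound treatment at 37C. Cytotoxicity read: CellTiter-Fluor fluorescence after 30 min.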

[3] = target: Androgen receptor (Homo sapiens) (UniProt P10275); assay: qHTS assay to identify small molecule antagonists of the androgen receptor (AR) signaling pathway using the MDA cell line in the presence of 0.5 nM R1881 (AID 1259243); also: nearly all actives have a fitted effect of over 50% in size; also: potency is read from the fitted curve at half-maximal effect
How it was run: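 We exposed MDA-kb2 cells to compounds under 0.5 nM R1881 stimulation for 16 hr at 37C and quantified MMTV-driven luciferase by luminescence.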

[4] = qHTS assay to identify small molecule phospholipidosis (PLD) inducers (AID 1259344; active = well fitted curve in the direction sought with a large enough effect; an effect the other way counts as inactive or inconclusive)
How it was run: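 Phospholipidosis is scored by imaging LipidTOX-stained pits in HepG2 cells exposed to compound for 24 h at 37 C; pit counts and integrated intensities per well and per cell serve as outputs.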

[5] = qHTS assay to identify small molecule HDAC inhibitors (AID 1259364); also: potency is read from the fitted curve at half-maximal effect;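 also: wild-type HCT-116 cells with endogenous class I/II HDAC activity; nearly all actives have a fitted effect of over 45% in size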
How it was run: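 Relative class I and II HDAC activity is taken from the luminogenic signal in HCT-116 cells, with compound exposure 2 hr and reagent development 30 min at room temperature.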

[6] = qHTS assay to identify small molecule HDAC inhibitors - cell viability counter screen (AID 1259365); also: series mostly up to about 92 µM; nearly all actives have a fitted effect of over 50% in size
How it was run: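 Wild-type HCT-116 cells, 1,500/well, cultured overnight, then compound-treated 2 h at 37 C. Viability measured as ATP luminescence with CellTiter-Glo after 30 min at room temperature.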

[7] = qHTS assay to identify small molecule agonists of the sonic hedgehog signaling (Shh) pathway - cell viability counter screen (AID 1259366); also: nearly all actives have a fitted effect of over 50% in size; also: potency is read from the fitted curve at half-maximal effect
How it was run: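 NIH/3T3-derived Gli1-Luc reporter cells, 2,000 per well, received compound after 4 h and were treated about 23 h at 37C. Viability measured in the same wells by CellTiter-Fluor fluorescence after 1 h.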

[8] = qHTS assay to identify small molecule antagonists of the sonic hedgehog signaling (Shh) pathway - cell viability counter screen (AID 1259367); also: nearly all actives have a fitted effect of over 55% in size; also: potency is read from the fitted curve at half-maximal effect
How it was run: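 Cells: 3T3 Gli1-Luc, 2,000/well, 4 hr pre-incubation. Compounds in DMSO, then conditioned medium. Incubation 24 hr, 37C, 5% CO2. CellTiter-Fluor at 23 hr, 1 hr, fluorescence.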

[9] = qHTS assay to identify small molecule agonists of the sonic hedgehog signaling (Shh) pathway (AID 1259368; calls by dose curve;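 also: NIH/3T3-derived 3T3Gli1-Luc cells carrying a stable Gli1-driven firefly luciferase reporter; series mostly up to about 92 µM; nearly all actives have a fitted effect of over 15% in size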)
How it was run: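 Mouse fibroblast (NIH/3T3) reporter cells with stably integrated Gli1-Luc were treated 24 hr with compound; firefly luciferase luminescence served as the read-out.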

[10] = qHTS assay to identify small molecule antagonists of the sonic hedgehog signaling (Shh) pathway (AID 1259369; calls by dose curve; also: nearly all actives have a fitted effect of over 45% in size; also: potency is read from the fitted curve at half-maximal effect)
How it was run: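 Conditioned medium drives Shh signalling in 3T3Gli1-Luc cells; compounds in DMSO co-applied, 24hr at 37 C, then luciferase luminescence.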

[11] = target: Estrogen receptor beta (Homo sapiens) (UniProt Q92731); assay: qHTS assay to identify small molecule agonists of the estrogen receptor beta (ER-beta) signaling pathway (AID 1259377; active = well fitted activation curve with a large enough effect in the signal ratio in the repeat runs, not every such curve was filed as active; the % refers to the signal ratio)
How it was run: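 ER-beta-UAS-bla HEK293T cells in medium with 2% charcoal-stripped FBS were exposed to compounds for 16 h at 37C. Beta-lactamase reporter activity was read as fluorescence after 2 h with LiveBLAzer B/G FRET substrate at room temperature.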

[12] = target: Estrogen receptor beta (Homo sapiens) (UniProt Q92731); assay: qHTS assay to identify small molecule antagonists of the estrogen receptor beta (ER-beta) signaling pathway (AID 1259378; active = well fitted inhibition curve with a large enough effect in the signal ratio in the repeat runs, not every such curve was filed as active; the % refers to the signal ratio; also: potency is read from the fitted curve at half-maximal effect)
How it was run: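 Antagonist mode: compounds added to beta-lactamase reporter HEK293T ER-beta-UAS cells stimulated with E2 (1nM final), 16 hr at 37C. LiveBLAzer B/G FRET substrate, 2 hours room temperature, fluorescence read-out.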

[13] = qHTS assay to identify small molecule agonists of the androgen receptor (AR) signaling pathway in the presence of an antagonist - cell viability counter screen (AID 1259379); also: nearly all actives have a fitted effect of over 25% in size; also: potency is read from the fitted curve at half-maximal effect
How it was run: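 A CellTiter-Fluor read-out measured viability of MDA-kb2 reporter cells (MMTV promoter with AR and GR response elements). Treatment: nilutamide 3.0uM final with compounds at 15 concentrations, 16 hr, 37C, 0% CO2.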

[14] = qHTS assay to identify small molecule agonists of the estrogen receptor beta (ER-beta) signaling pathway - cell viability counter screen (AID 1259380); also: nearly all actives have a fitted effect of over 30% in size; also: potency is read from the fitted curve at half-maximal effect
How it was run: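 Cells used were ER-beta-UAS-bla HEK293T in medium with 2% charcoal-stripped FBS. They were treated for 16 hr at 37C. Viability came from CellTiter-Glo luminescence.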

[15] = target: Androgen receptor (Homo sapiens) (UniProt P10275); assay: qHTS assay to identify small molecule agonists of the androgen receptor (AR) signaling pathway in the presence of an antagonist (AID 1259381; calls by dose curve; also: nearly all actives have a fitted effect of over 15% in size)
How it was run: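 Using human MDA-kb2 cells with an MMTV promoter–luciferase construct (AR and GR response elements), agonist activity is scored under 3.0uM nilutamide (final) co-treatment; 16hr incubation, 37C, luminescence readout via ONE-Glo.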

[16] = qHTS assay to identify small molecule antagonists of the estrogen receptor beta (ER-beta) signaling pathway - cell viability counter screen (AID 1259382); also: nearly all actives have a fitted effect of over 55% in size; also: potency is read from the fitted curve at half-maximal effect
How it was run: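 Agonist-stimulated (1nM E2) ER-beta-UAS-bla HEK293T cells are incubated with library compounds for 16 hr at 37C. Cell viability is then assessed in the reporter-assay wells by adding CellTiter-Glo and reading luminescence after 30 min.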

[17] = target: Thyrotropin receptor (Homo sapiens) (UniProt P16473); assay: qHTS assay to identify small molecule antagonists of the thyroid stimulating hormone receptor (TSHR) signaling pathway (AID 1259385; calls by dose curve; also: nearly all actives have a fitted effect of over 20% in size; also: potency is read from the fitted curve at half-maximal effect)
How it was run: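 Antagonist mode: compound-treated TSHR-expressing HEK293 cells were stimulated with 1.5 ng/mL TSH (final) in presence of Ro20-1724 for 30 min at RT. HTRF cAMP detection after 1 h; each compound tested at 15 concentrations, triplicate.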

[18] = target: Estrogen receptor (Homo sapiens) (UniProt P03372); assay: qHTS assay to identify small molecule antagonists of the estrogen receptor alpha (ER-alpha) signaling pathway using the BG1 cell line in the presence of 0.1 nM 17-beta-estradiol (AID 1259244); also: nearly all actives have a fitted effect of over 50% in size
How it was run: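 VM7Luc4E2; 4xERE-luciferase; 0.1 nM E2 final; 22 h co-incubation, 37C; ONE-Glo luminescence after 30 min at room temperature.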

[19] = qHTS assay to identify small molecule agonists or antagonists of the thyroid stimulating hormone receptor (TSHR) signaling pathway - wild type cell line counter screen (AID 1259384; calls by dose curve)
How it was run: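 Counter screen in untransfected Hek293: compounds (15-point titration, triplicate) plus phosphodiesterase inhibitor Ro20-1724 added after 18 h plating; 30 min RT. Intracellular cAMP via competitive d2/cryptate immunoassay, 1 h incubation.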

[20] = target: Estrogen receptor (Homo sapiens) (UniProt P03372); assay: qHTS assay to identify small molecule agonists of the estrogen receptor alpha (ER-alpha) signaling pathway in the presence of an antagonist (AID 1259383; calls by dose curve; also: top concentration of the series differs between compounds; nearly all actives have a fitted effect of over 15% in size)
How it was run: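 Using VM7Luc4E2 cells seeded 24hr before treatment, antagonist ICI-182,780 (10.0nM final) was added, followed by compounds at 15 concentrations. Plates incubated 22hr; ONE-Glo luminescence quantified reporter activity.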

Measured: Potency

Estrogen receptor beta (Homo sapiens), sequence (Q92731 whole entry, looked up): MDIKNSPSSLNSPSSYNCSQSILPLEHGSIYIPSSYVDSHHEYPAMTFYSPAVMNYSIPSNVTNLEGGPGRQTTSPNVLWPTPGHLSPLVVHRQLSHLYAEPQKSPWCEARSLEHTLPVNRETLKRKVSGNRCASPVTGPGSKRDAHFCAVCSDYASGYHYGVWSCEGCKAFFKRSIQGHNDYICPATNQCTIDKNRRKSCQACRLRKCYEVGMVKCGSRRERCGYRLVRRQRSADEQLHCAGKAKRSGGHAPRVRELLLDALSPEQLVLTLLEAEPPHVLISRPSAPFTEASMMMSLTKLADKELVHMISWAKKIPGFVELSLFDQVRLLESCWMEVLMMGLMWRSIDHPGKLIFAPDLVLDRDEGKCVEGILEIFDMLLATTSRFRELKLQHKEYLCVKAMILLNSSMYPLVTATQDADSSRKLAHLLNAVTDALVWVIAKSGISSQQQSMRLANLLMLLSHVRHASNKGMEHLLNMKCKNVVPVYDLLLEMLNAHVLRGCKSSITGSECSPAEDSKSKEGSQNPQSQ
Thyrotropin receptor (Homo sapiens), sequence (P16473 whole entry, looked up): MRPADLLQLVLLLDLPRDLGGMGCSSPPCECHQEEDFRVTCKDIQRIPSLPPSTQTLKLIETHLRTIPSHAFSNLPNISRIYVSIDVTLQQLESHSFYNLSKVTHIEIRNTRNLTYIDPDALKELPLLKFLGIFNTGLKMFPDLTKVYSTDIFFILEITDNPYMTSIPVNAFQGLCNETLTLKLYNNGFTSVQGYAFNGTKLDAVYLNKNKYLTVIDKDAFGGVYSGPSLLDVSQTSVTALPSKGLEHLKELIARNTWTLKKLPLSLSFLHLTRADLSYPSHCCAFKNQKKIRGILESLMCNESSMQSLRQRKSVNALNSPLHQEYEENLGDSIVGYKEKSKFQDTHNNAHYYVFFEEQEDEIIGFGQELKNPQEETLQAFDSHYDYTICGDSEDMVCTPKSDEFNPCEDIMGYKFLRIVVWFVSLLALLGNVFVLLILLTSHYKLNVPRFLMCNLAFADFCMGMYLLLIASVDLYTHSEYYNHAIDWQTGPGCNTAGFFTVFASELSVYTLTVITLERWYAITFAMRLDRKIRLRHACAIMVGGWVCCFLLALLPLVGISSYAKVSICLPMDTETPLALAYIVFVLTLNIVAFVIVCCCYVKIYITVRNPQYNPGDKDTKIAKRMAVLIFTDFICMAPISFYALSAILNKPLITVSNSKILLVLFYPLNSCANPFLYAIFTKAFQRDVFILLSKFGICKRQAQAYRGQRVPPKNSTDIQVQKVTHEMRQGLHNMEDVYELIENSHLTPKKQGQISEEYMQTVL
Androgen receptor (Homo sapiens), sequence (P10275 whole entry, looked up): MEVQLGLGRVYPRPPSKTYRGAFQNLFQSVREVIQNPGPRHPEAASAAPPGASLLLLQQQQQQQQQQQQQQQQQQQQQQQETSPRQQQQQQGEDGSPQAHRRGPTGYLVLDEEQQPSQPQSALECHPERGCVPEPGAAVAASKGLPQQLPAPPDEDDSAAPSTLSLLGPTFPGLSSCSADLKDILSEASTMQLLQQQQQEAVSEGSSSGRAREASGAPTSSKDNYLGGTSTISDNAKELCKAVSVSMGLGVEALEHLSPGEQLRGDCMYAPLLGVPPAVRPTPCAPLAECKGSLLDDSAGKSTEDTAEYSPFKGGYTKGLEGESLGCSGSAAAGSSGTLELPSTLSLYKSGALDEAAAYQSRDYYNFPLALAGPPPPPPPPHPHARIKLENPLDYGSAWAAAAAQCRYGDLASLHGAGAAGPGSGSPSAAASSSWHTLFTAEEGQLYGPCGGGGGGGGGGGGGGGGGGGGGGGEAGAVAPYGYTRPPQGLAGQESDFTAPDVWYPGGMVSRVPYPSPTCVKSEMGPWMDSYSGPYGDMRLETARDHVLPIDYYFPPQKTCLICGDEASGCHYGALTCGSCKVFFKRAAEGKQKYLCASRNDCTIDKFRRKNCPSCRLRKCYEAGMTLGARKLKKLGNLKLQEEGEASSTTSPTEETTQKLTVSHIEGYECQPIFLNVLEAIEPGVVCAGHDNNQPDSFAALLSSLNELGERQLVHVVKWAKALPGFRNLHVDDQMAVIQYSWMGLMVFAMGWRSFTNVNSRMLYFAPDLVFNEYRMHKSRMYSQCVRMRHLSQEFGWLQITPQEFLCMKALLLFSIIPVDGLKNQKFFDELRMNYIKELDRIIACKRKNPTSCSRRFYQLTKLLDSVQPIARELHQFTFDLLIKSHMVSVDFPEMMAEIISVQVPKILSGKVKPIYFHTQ
Estrogen receptor (Homo sapiens), sequence (P03372 whole entry, looked up): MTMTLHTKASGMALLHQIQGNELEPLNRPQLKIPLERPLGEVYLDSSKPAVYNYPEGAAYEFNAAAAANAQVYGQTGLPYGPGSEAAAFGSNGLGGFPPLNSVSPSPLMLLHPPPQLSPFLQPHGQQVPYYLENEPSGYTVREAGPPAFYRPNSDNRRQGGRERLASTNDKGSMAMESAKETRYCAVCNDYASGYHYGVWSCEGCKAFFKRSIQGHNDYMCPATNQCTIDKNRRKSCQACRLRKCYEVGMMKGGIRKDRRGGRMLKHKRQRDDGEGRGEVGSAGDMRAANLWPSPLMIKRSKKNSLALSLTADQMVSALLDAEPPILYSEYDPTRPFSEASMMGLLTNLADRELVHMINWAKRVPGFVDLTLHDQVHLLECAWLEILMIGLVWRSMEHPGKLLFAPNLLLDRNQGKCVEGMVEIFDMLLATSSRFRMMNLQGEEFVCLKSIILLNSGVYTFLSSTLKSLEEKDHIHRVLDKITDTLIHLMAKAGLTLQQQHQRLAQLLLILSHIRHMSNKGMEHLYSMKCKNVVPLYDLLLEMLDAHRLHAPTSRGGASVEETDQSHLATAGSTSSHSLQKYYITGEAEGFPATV

C[CH2][Hg][S]c1ccccc1C(=O)O
inactive: [4] | [6] | [9] | [11] | [15]
active: [1] 21.7 µM and 5.96 µM | [2] 17.2 µM and 11.9 µM | [3] 7.7 µM and 7.5 µM | [5] 19.3 µM and 23.7 µM | [7] 1.72 µM and 1.19 µM | [8] 1.93 µM and 5.96 µM | [10] 0.686 µM | [12] 3.35 µM | [13] 10.9 µM and 13.3 µM | [14] 2.17 µM and 5.31 µM | [16] 2.43 µM and 5.31 µM | [17] 13.7 µM and 29.8 µM

CCN(C(C)=O)c1cccc(-c2ccnc3c(C#N)cnn23)c1
inactive: [1] | [2] | [18] | [4] | [5] | [6] | [7] | [8] | [9] | [13] | [14] | [19] | [17]

COC1CC(=C(c2cccs2)c2cccs2)C[N+](C)(C)C1 (stereo unspecified)
inactive: [1] | [2] | [18] | [4] | [5] | [6] | [7] | [8] | [9] | [14] | [20] | [19] | [17]

FC(F)OC(F)(F)C(F)Cl (stereo unspecified)
inactive: [1] | [2] | [3] | [4] | [5] | [6] | [7] | [8] | [9] | [10] | [11] | [12] | [13] | [14] | [15] | [16] | [19] | [17]

CC(CC(C(N)=O)(c1ccccc1)c1ccccc1)N(C)C (stereo unspecified)
inactive: [1] | [2] | [3] | [5] | [6] | [9] | [13] | [14] | [15] | [19] | [17]

COCc1cnc(C2=NC(C)(C(C)C)C(=O)N2)c(C(=O)O)c1 (stereo unspecified)
inactive: [1] | [2] | [3] | [18] | [5] | [6] | [7] | [8] | [9] | [12] | [13] | [14] | [15] | [16] | [20] | [19] | [17]

CC(C)c1ccc(NC(=O)N(C)C)cc1
inactive: [1] | [2] | [18] | [6] | [7] | [8] | [9] | [10] | [11] | [12] | [13] | [14] | [16] | [20] | [19] | [17]
active: [5] 24.3 µM

O=[N+]([O-])O[C@H]1CO[C@H]2[C@@H]1OC[C@H]2O[N+](=O)[O-]
inactive: [1] | [2] | [18] | [4] | [6] | [7] | [8] | [9] | [10] | [11] | [12] | [13] | [16] | [19] | [17]

CCCCCBr
inactive: [1] | [2] | [3] | [18] | [5] | [6] | [7] | [8] | [9] | [10] | [11] | [12] | [13] | [14] | [15] | [16] | [20] | [19]

c1ccc2c(c1)sc1ccccc12
inactive: [1] | [2] | [18] | [4] | [5] | [6] | [7] | [8] | [9] | [10] | [13] | [14] | [16] | [20] | [19] | [17]

CC(Cl)C(=O)O (stereo unspecified)
inactive: [1] | [2] | [3] | [5] | [6] | [7] | [8] | [9] | [13] | [14] | [15] | [19] | [17]

NP(N)(=O)NC(=O)c1ccc(F)cc1
inactive: [1] | [2] | [3] | [18] | [4] | [5] | [6] | [7] | [8] | [9] | [11] | [12] | [13] | [14] | [15] | [16] | [20] | [19] | [17]

NCCc1cc(O)c(O)cc1O
inactive: [1] | [2] | [18] | [4] | [5] | [6] | [8] | [9] | [10] | [13] | [14] | [16] | [19]

CC(C)(C)NCC(O)c1ccccc1Cl (stereo unspecified)
inactive: [1] | [2] | [18] | [4] | [5] | [6] | [7] | [8] | [9] | [10] | [11] | [12] | [13] | [14] | [20] | [19] | [17]

ClCc1ccccc1Cl
inactive: [1] | [2] | [3] | [5] | [6] | [7] | [8] | [9] | [10] | [12] | [13] | [14] | [15] | [16] | [19] | [17]

C[N+]1(CCF)[C@@H]2CC[C@H]1CC(OC(=O)C(O)(c1ccccc1)c1ccccc1)C2 (stereo partly specified)
inactive: [1] | [2] | [18] | [4] | [5] | [6] | [7] | [8] | [9] | [10] | [13] | [14] | [20] | [19] | [17]

COc1cc(C[C@@H](C)N)c(OC)cc1Br
active: [14] 35.3 µM
inactive: [1] | [2] | [18] | [4] | [5] | [6] | [8] | [9] | [13] | [20] | [19] | [17]

From PubChem BioAssay (Tox21)
